# How the values were obtained:
# Experiment in all cases: yeast three-hybrid, YBZ-1, SC-Leu-His + 0.5 mM 3-AT, 4 days
# Conditions in all cases: tags: N-Gal4 AD-HA kept; label: inside an RPR1-promoter hybrid RNA with tandem MS2 sites; ssRNA
# [1] = target: PUM1 PUF domain R3-RMW (Homo sapiens, UniProt Q14671 828-1176, C935R;R936M;Q939W)
# In short: (§1)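 A centromeric plasmid in strain YBZ-1 co-expressed Pumilio-1 PUF domain libraries, randomized at the three base-contacting residues of each repeat, with matching RNA elements; the strain carries a LexA–MS2 coat fusion and a HIS3 reporter. After four days on SC-Leu (input) or SC-Leu-His + 0.5 mM 3-AT (selection), the repeat regions were PCR-amplified and Illumina-sequenced. The interaction score is the log change in variant frequency from input to selection, using log2 and a pseudocount of 1 where absent.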
# [2] = target: PUM1 PUF domain R3-RSR (Homo sapiens, UniProt Q14671 828-1176, C935R;R936S;Q939R)
# In short: as §1
# [3] = target: PUM1 PUF domain R3-MRW (Homo sapiens, UniProt Q14671 828-1176, C935M;Q939W)
# In short: as §1
# [4] = target: PUM1 PUF domain R1-RSQ (Homo sapiens, UniProt Q14671 828-1176, S863R;R864S)
# In short: as §1
# [5] = target: PUM1 PUF domain R1-SWR (Homo sapiens, UniProt Q14671 828-1176, R864W;Q867R)
# In short: as §1
# [6] = target: PUM1 PUF domain R3-FSN (Homo sapiens, UniProt Q14671 828-1176, C935F;R936S;Q939N)
# In short: as §1
# [7] = target: PUM1 PUF domain R5-ARK (Homo sapiens, UniProt Q14671 828-1176, C1007A;Q1011K)
# In short: as §1
# [8] = target: PUM1 PUF domain R5-NGR (Homo sapiens, UniProt Q14671 828-1176, C1007N;R1008G;Q1011R)
# In short: as §1
# [9] = target: PUM1 PUF domain R5-LHI (Homo sapiens, UniProt Q14671 828-1176, C1007L;R1008H;Q1011I)
# In short: as §1
# [10] = target: PUM1 PUF domain R7-RCR (Homo sapiens, UniProt Q14671 828-1176, S1079R;N1080C;E1083R)
# In short: as §1
# [11] = target: PUM1 PUF domain R8-QWK (Homo sapiens, UniProt Q14671 828-1176, N1122Q;Y1123W;Q1126K)
# In short: as §1
# [12] = target: T1, PUM1 PUF domain R6-LWT (Homo sapiens, UniProt Q14671 828-1176, N1043L;Y1044W;Q1047T)
# T1 sequence: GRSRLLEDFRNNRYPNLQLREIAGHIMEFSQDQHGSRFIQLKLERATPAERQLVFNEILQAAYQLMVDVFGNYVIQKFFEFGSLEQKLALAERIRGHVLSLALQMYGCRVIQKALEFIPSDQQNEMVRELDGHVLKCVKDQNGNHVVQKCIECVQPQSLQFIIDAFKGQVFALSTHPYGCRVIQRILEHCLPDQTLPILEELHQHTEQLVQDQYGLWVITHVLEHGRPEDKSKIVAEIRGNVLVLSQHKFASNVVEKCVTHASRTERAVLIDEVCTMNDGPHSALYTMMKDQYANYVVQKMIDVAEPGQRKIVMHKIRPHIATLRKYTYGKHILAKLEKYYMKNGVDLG
# In short: as §1
# [13] = target: PUM1 PUF domain R4-AHV (Homo sapiens, UniProt Q14671 828-1176, N971A;Q975V)
# In short: as §1
# [14] = target: PUM1 PUF domain R4-PYF (Homo sapiens, UniProt Q14671 828-1176, N971P;H972Y;Q975F)
# In short: as §1
# [15] = target: PUM1 PUF domain R5-RYP (Homo sapiens, UniProt Q14671 828-1176, C1007R;R1008Y;Q1011P)
# In short: as §1
# [16] = target: PUM1 PUF domain R2-SWF (Homo sapiens, UniProt Q14671 828-1176, N899S;Y900W;Q903F)
# In short: as §1
# [17] = target: PUM1 PUF domain R8-HFT (Homo sapiens, UniProt Q14671 828-1176, N1122H;Y1123F;Q1126T)
# In short: as §1
# [18] = target: PUM1 PUF domain R4-LNC (Homo sapiens, UniProt Q14671 828-1176, N971L;H972N;Q975C)
# In short: as §1
# [19] = target: PUM1 PUF domain R2-MWG (Homo sapiens, UniProt Q14671 828-1176, N899M;Y900W;Q903G)
# In short: as §1
sequence,measurement,setting,value
GGCUAGAACUAGUGGAUCCCCCGGCGCCCGGCGGCUCGAGCCCGGGUAAGUGUAAUUAGUCUGCAUGCCGCCGGGCGCCAUGCCUGCAGGUCGACUCUAGAAAACAUG,binding signal,[1],2.28 log2 enrichment (interaction score)
same,binding signal,[2],3.41 log2 enrichment (interaction score)
same,binding signal,[3],2.07 log2 enrichment (interaction score)
GGCUAGAACUAGUGGAUCCCCCGGCGCCCGGCGGCUCGAGCCCGGGUAAGUGUAAAUUGUCUGCAUGCCGCCGGGCGCCAUGCCUGCAGGUCGACUCUAGAAAACAUG,binding signal,[4],5.08 log2 enrichment (interaction score)
same,binding signal,[5],0.84 log2 enrichment (interaction score)
GGCUAGAACUAGUGGAUCCCCCGGCGCCCGGCGGCUCGAGCCCGGGUAAGUGUAAAUCGUCUGCAUGCCGCCGGGCGCCAUGCCUGCAGGUCGACUCUAGAAAACAUG,binding signal,[4],4.74 log2 enrichment (interaction score)
same,binding signal,[5],3.04 log2 enrichment (interaction score)
GGCUAGAACUAGUGGAUCCCCCGGCGCCCGGCGGCUCGAGCCCGGGUAAGUGUAAGUAGUCUGCAUGCCGCCGGGCGCCAUGCCUGCAGGUCGACUCUAGAAAACAUG,binding signal,[6],2.79 log2 enrichment (interaction score)
same,binding signal,[3],5.09 log2 enrichment (interaction score)
GGCUAGAACUAGUGGAUCCCCCGGCGCCCGGCGGCUCGAGCCCGGGUAAGUGUCAAUAGUCUGCAUGCCGCCGGGCGCCAUGCCUGCAGGUCGACUCUAGAAAACAUG,binding signal,[7],0.39 log2 enrichment (interaction score)
same,binding signal,[8],2.58 log2 enrichment (interaction score)
same,binding signal,[9],0.32 log2 enrichment (interaction score)
GGCUAGAACUAGUGGAUCCCCCGGCGCCCGGCGGCUCGAGCCCGGGUAAGUGUUAAUAGUCUGCAUGCCGCCGGGCGCCAUGCCUGCAGGUCGACUCUAGAAAACAUG,binding signal,[7],3.13 log2 enrichment (interaction score)
same,binding signal,[9],3.78 log2 enrichment (interaction score)
GGCUAGAACUAGUGGAUCCCCCGGCGCCCGGCGGCUCGAGCCCGGGUAAGUUUAAAUAGUCUGCAUGCCGCCGGGCGCCAUGCCUGCAGGUCGACUCUAGAAAACAUG,binding signal,[10],5.68 log2 enrichment (interaction score)
GGCUAGAACUAGUGGAUCCCCCGGCGCCCGGCGGCUCGAGCCCGGGUAAGUCUAAAUAGUCUGCAUGCCGCCGGGCGCCAUGCCUGCAGGUCGACUCUAGAAAACAUG,binding signal,[10],4.6 log2 enrichment (interaction score)
GGCUAGAACUAGUGGAUCCCCCGGCGCCCGGCGGCUCGAGCCCGGGUAAGUGUAAAUAGUCUGCAUGCCGCCGGGCGCCAUGCCUGCAGGUCGACUCUAGAAAACAUG,binding signal,[11],2.09 log2 enrichment (interaction score)
same,binding signal,[12],6.06 log2 enrichment (interaction score)
same,binding signal,[13],4.52 log2 enrichment (interaction score)
same,binding signal,[14],7.96 log2 enrichment (interaction score)
same,binding signal,[15],2.37 log2 enrichment (interaction score)
same,binding signal,[16],1.61 log2 enrichment (interaction score)
GGCUAGAACUAGUGGAUCCCCCGGCGCCCGGCGGCUCGAGCCCGGGUAAGGGUAAAUAGUCUGCAUGCCGCCGGGCGCCAUGCCUGCAGGUCGACUCUAGAAAACAUG,binding signal,[11],3.09 log2 enrichment (interaction score)
GGCUAGAACUAGUGGAUCCCCCGGCGCCCGGCGGCUCGAGCCCGGGUAAGUGAAAAUAGUCUGCAUGCCGCCGGGCGCCAUGCCUGCAGGUCGACUCUAGAAAACAUG,binding signal,[12],2.9 log2 enrichment (interaction score)
GGCUAGAACUAGUGGAUCCCCCGGCGCCCGGCGGCUCGAGCCCGGGUAAGCGUAAAUAGUCUGCAUGCCGCCGGGCGCCAUGCCUGCAGGUCGACUCUAGAAAACAUG,binding signal,[17],3.48 log2 enrichment (interaction score)
GGCUAGAACUAGUGGAUCCCCCGGCGCCCGGCGGCUCGAGCCCGGGUAAGUGUAUAUAGUCUGCAUGCCGCCGGGCGCCAUGCCUGCAGGUCGACUCUAGAAAACAUG,binding signal,[18],2.66 log2 enrichment (interaction score)
GGCUAGAACUAGUGGAUCCCCCGGCGCCCGGCGGCUCGAGCCCGGGUAAGUGUAAAGAGUCUGCAUGCCGCCGGGCGCCAUGCCUGCAGGUCGACUCUAGAAAACAUG,binding signal,[19],3.95 log2 enrichment (interaction score)
GGCUAGAACUAGUGGAUCCCCCGGCGCCCGGCGGCUCGAGCCCGGGUAAGUGUAAAAAGUCUGCAUGCCGCCGGGCGCCAUGCCUGCAGGUCGACUCUAGAAAACAUG,binding signal,[19],1.87 log2 enrichment (interaction score)
same,binding signal,[16],2.22 log2 enrichment (interaction score)
